From PubChem
12-LOX inh: Primary qHTS assay for inhibitors of human arachidonate 12S-lipoxygenase (ALOX12): Round 2 | purified 12hLO, xylenol orange hydroperoxide absorbance | Potency, µM (highest dose often 108 µM), inactives show at the highest dose activity change, negative = inhibition, most hits filed as inhibitors | 580,000 compounds, 1.1% hits | AID 1671190, 2021; note: % is set by controls: 0 for no effect and ±100 for the full control effect
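Purified human 12hLO at 150 nM in 25 mM Hepes, 0.01% Triton X-100, pH 7.0, preincubated 15 min at room temperature with compound. Reaction started with 40 uM arachidonic acid, 30 min at room temperature. Hydroperoxide measured by Fe-xylenol orange, 573/405 nm absorbance ratio.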
BAZ2B inh: qHTS Assay for Inhibitors of BAZ2B. 360,000 compounds, 4.4% hits. Potency, µM (top dose mostly 114 µM), inactives show at the top dose activity change, negative = inhibition, actives largely listed as inhibitors. AlphaScreen BAZ2B-H3K14Ac peptide displacement; note: % is set by controls: 0 for no effect and ±100 for the full control effect; nearly all actives have a fitted effect of over 60% in size
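AlphaScreen luminescence quantifies BAZ2B engagement of H3K14Ac peptide; the protein and biotinylated peptide are both at 50 nM final, buffer PBS pH 7.4 with 0.01% Tween-20, all steps at room temperature.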
JMJD2A Tudor inh: qHTS Assay for Inhibitors of JMJD2A-Tudor Domain. AlphaScreen JMJD2A-Tudor / H3K4me3 peptide binding. Potency, µM (top dose mostly 114 µM), inactives show top-dose activity change, negative = inhibition, most hits filed as inhibitors. 390,000 compounds, 4.4% hits. AID 504339, 2011; note: % is set by controls: 0 for no effect and ±100 for the full control effect; nearly all actives have a fitted effect of over 50% in size
G9a block: qHTS Assay for Inhibitors of Histone Lysine Methyltransferase G9a; Histone-lysine N-methyltransferase EHMT2 (Homo sapiens), Q96KQ7; G9a H3K9 monomethylation, AlphaScreen, 2 h; Potency, µM (titrated, usually from 102 µM), without a hit: top-dose activity, negative = inhibition, most hits filed as inhibitors; 350,000 compounds, 8.8% hits; AID 504332, 2011; note: % is set by controls: 0 for no effect and ±100 for the full control effect; nearly all actives have a fitted effect of over 75% in size
Target sequence (Q96KQ7 913-1193 limits assumed): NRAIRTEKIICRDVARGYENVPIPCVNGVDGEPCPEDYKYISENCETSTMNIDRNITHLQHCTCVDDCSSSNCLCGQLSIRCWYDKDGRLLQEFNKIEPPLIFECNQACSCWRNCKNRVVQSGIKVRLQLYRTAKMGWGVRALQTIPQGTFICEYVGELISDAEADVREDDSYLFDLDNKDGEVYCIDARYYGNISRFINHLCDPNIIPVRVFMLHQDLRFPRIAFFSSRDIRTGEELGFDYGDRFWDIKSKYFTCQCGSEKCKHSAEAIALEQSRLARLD
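Compounds were preincubated with 20 nM G9a for 15 min, after which biotinylated H3K9 peptide (500 nM) and SAM (20 uM) started a 2 h room-temperature reaction. Monomethylated product was quantified by antibody-based AlphaScreen chemiluminescence.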
HP1b chromo inh: HTS for Inhibitors of HP1-beta Chromodomain Interactions with Methylated Histone Tails. Chromobox protein homolog 1 (Homo sapiens), P83916. AlphaScreen HP1-beta / biotin-H3K9me3 peptide binding. Potency, µM (series often up to 114 µM), for inactives: at the top dose activity change, negative = inhibition, actives largely listed as inhibitors. 390,000 compounds, 0.56% hits. AID 540317, 2011; note: nearly all actives have a fitted effect of over 70% in size
Target sequence (P83916 whole entry, looked up): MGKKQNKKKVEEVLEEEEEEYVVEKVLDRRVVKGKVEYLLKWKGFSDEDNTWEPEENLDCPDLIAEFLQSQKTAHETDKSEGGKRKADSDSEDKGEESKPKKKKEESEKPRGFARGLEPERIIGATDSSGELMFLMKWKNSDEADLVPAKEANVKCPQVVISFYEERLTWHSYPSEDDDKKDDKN
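AlphaScreen: HP1-beta (50 nM) preformed 30 min with biotin-H3(1-18)K9me3 peptide (50 nM) in PBS pH 7.4, 0.01% Tween-20. Compound added for 30 min at RT, then streptavidin donor/nickel chelate acceptor beads (10 ug/mL) for 30 min.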
Sfp PPTase inh: qHTS Assay for Inhibitors of Bacillus subtilis Sfp phosphopantetheinyl transferase (PPTase). Biochemical Sfp PPTase activity, qHTS. Potency, µM, without a hit: largest response in the series, negative = inhibition, usual class: inhibitors. 310,000 compounds, 3.5% hits;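 note: the enzyme is Sfp with the accession as filed and its product quenches rhodamine fluorescence; 0% = enzyme reaction without inhibitor and -100% = no enzyme wells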
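Fluorescence-quenching assay: 15 nM Sfp-PPTase preincubated 15 min at room temperature with compound, then 5 uM rhodamine-CoA and 12.5 uM BHQ-2-labelled YbbR peptide added. Fluorescence (ex 525/em 598 nm) read at start and after 30 min; difference gives rate.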
Starred values were filed as active, the others as inactive; ? = inconclusive; / = no result shown; [ ] = dose if it differs, or a comment. In the library only some 8.7% were active in any assay of this set; here they are far more common. Calls come from the whole dose curve; as a rule, active = well fitted curve in the direction sought with a large enough effect; inconclusive = small, poorly fitted or top-dose-only effect, or another doubt; inactive = no such curve, though single readings can be large; an effect the other way counts as inactive or inconclusive. Potency is the fitted concentration of half-maximal effect.

SMILES	12-LOX inh	BAZ2B inh	JMJD2A Tudor inh	G9a block	HP1b chromo inh	Sfp PPTase inh
CCc1nc2ccc(C(=O)Nc3cc(C)ccn3)cc2nc1CC	20%	/	/	/	/	/
Cc1ccc(C(=O)NCCc2c[nH]c3ccccc23)cc1	3%	/	/	/	/	/
O=C(O)CCc1ccc(-c2ccccc2)n1CC(=O)O	3%	-19%	?	?	9%	-16%
CCOCC(=O)N1c2ccccc2CC1c1noc(C(C)C)n1 (stereo unspecified)	18%	/	/	/	/	/
CN(CC(=O)NCCCN1CCOCC1)S(=O)(=O)c1cc(Cl)ccc1Cl	0%	-6%	-6%	/	21%	13%
COc1cc(-c2nc3ccccc3s2)ccc1OC(C)C	-2%	/	/	/	/	/
O=C(Oc1ccc(C(=S)N2CCOCC2)cc1)c1ccccc1F	5%	-26%	-10%	25µM*	-2%	25µM*
COc1cc2c(cc1OC)C1O[C@](c3ccsc3)(C2)Oc2cc(C)n(Cc3ccccc3)c(=O)c21	/	4µM*	/	13%[2.33 µM]	/	7%
Cn1c(=O)c(C(=O)CN2CCc3ccccc32)c(N)n(Cc2ccccc2)c1=O	-18%	6%	50µM*	35µM*	-4%	16%
C#CCOCCOCCOCCNc1nc(N2CCN(C(=O)CCCCCCCCCCNC(=O)Cn3cc(CCCCCN)nn3)CC2)nc(N2CCN(C(=O)CCCCCCCCCCNC(=O)[C@@H]([C@H](C)O)n3cc(C)nn3)CC2)n1	/	?	79µM*	23%[2.33 µM]	?	/
COC(=O)c1ccc(COC(=O)c2cc3c(s2)CCCCC3)o1	-27%	/	/	/	/	/
Cc1ccc2nc(-c3ccc(NC(=O)C(F)(F)F)cc3)sc2c1	-14%	4%	-2%	-37%[59 µM]	33%	/
CCc1cccc(CC)c1NC(=O)c1cccc(N)c1	14%	-5%	56µM*	36%[12.7 µM]	?	17%
CN(C)C(=O)CSc1ncccc1-c1nc2ccccc2[nH]1	?	-14%	-3%	-22%	56%	4%
COc1ccc(CN2CCN(C(=O)c3ccco3)CC2)cc1OCc1ccccc1	?	56µM*	?	11µM*	?	-17%
CCOCc1nc(C2CCCN2S(=O)(=O)c2cccnc2)no1 (stereo unspecified)	29%	/	/	/	/	/
O=C(O)C[C@@H]1CCN(C(=O)c2ccnc(Cl)c2)C[C@@H]1CCN1CCN(c2cccc(C(F)(F)F)c2)CC1	5%	/	/	/	/	/
N#CCCc1nc2ccccc2s1	-3%	/	/	/	/	/
Cc1cc(N2CCN(c3ccccc3)CC2)n2cnnc2n1	-8%	-11%	-24%	28%[59 µM]	43%	/
CCC(CC)c1nnc(NC(=O)CCS(=O)(=O)Cc2ccccc2)s1	?	1%	-14%	18µM*	6%	63µM*
CC(=O)c1sc2ccccc2c1OC(=O)c1ccc(C(C)(C)C)cc1	-4%	/	/	/	/	/
Cc1cc(C)n2c(SCC(=O)N(CC(C)C)c3c(N)n(CC(C)C)c(=O)[nH]c3=O)nnc2n1	-29%	0%	-12%	18µM*	26%	?
COc1cc(C2C(C(=O)c3ccco3)=C(O)C(=O)N2Cc2ccccc2)ccc1O (stereo unspecified)	?	-29%	56µM*	71µM*	-5%	1%
CCN(CC)C(=O)CSC1=N/C(=C/c2ccco2)C(=O)N1c1ccc(OC)c(Cl)c1	?	?	-26%	25µM*	6%	?
O=C(CSc1nnc(-c2ccccc2O)o1)N1CCOCC1	0%	79µM*	56µM*	-11%	-20%	-11%
SMILES	12-LOX inh	BAZ2B inh	JMJD2A Tudor inh	G9a block	HP1b chromo inh	Sfp PPTase inh
COc1ccc(NS(=O)(=O)c2cccc(C(=O)Nc3ccc4oc(C)nc4c3)c2)cc1	0%	/	/	/	/	/
COc1cc(C(=S)N2CCOCC2)ccc1OC(=O)Cc1ccc(F)cc1	0%	-8%	-15%	?	6%	2%
COc1ccc(C(=O)/C=C/c2ccc(O)cc2)c(O)c1C/C=C(\C)CCC=C(C)C	?	/	28µM*	/	-19%	/
Cc1ccc(C(=O)NNC(=O)CSc2nnc3c(n2)[nH]c2ccc(F)cc23)cc1	?	?	20µM*	/	-41%	?
COc1ccccc1/C=C1/C(=O)N(c2ccccc2)N=C1C	?	?	?	?	-19%[57 µM]	-4%
CC(=O)N(Cc1cc(=O)[nH]c2ccccc12)c1ccc(C)cc1	1%	12%	1%	32µM*	22%	-7%
Cc1nc(Nc2cccc(Cl)c2)c2oc3ccccc3c2n1	?	-27%	-9%	71µM*	11%	-26%
CCOC(=O)N1CCN(C(=O)CCCCn2c(=S)[nH]c3ccsc3c2=O)CC1	?	-32%	?	32µM*	20%	79µM*
CN1CCC(Oc2ccc(NC(=O)c3ccncc3)cn2)C1 (stereo unspecified)	58%	/	/	/	/	/
CCN(CC)S(=O)(=O)c1ccc2oc(Nc3ccc(OC)cc3OC)nc2c1	-11%	?	-17%	-7%	18%	-6%
CCN1CCN(c2cc(C)c3cc(NC(=S)NCCN(C)C)ccc3n2)CC1	?	0%	-15%	50µM*	-34%	5%
Cc1nc(SCC(=O)Nc2cc(C(N)=O)cc(C(N)=O)c2)c2c(C)c(C)sc2n1	2%	?	?	45µM*	50%	-16%
CCc1ccc(-c2cc(C(=O)Nc3cccnc3)c3ccccc3n2)cc1	-5%	/	/	/	/	/
CC(=O)CC1(O)C(=O)Nc2ccc(F)cc21 (stereo unspecified)	4%	/	/	/	/	/
Cc1ccc(F)c(S(=O)(=O)N2CCCC2c2nc3ccccc3[nH]2)c1 (stereo unspecified)	-9%	/	/	/	/	/
CCCOc1cccc(C2/C(=C(/O)c3ccccc3)C(=O)C(=O)N2CCN(C)C)c1 (stereo unspecified)	?	?	-13%	-5%[12.7 µM]	14%	7%
Cc1ccc2[nH]c(=O)c3cc(C(=O)NCc4ccc(Cl)cc4)sc3c2c1	-6%	/	/	/	/	/
CCCCN(CCCC)CC(O)COc1ccc(Br)cc1 (stereo unspecified)	-17%	32µM*	1.4µM*	7.9µM*	?	-22%
FC(F)(F)c1cccc(N2Cc3ccccc3C2)c1	-30%	-2%	-9%	16%[0.0925 µM]	45%	-6%
CCCCCCCCCCCCCCCC(=O)C1=C(O)C(CO)OC1=O (stereo unspecified)	5%[176 µM]	/	/	10µM*	/	-8%
Cc1cc(C)nc(SCCC(=O)N(C)C)n1	0%	-1%	?	8.9µM*	39%	50µM*
COCCN(C(=O)CSc1nc2ccc(OC)cc2[nH]1)c1c(N)n(Cc2ccccc2)c(=O)[nH]c1=O	?	5%	-21%	20µM*	23%	/
NS(=O)(=O)c1ccc(CCNC(=O)c2ccc[nH]c2=S)cc1	-9%	-18%	2.2µM*	1.4µM*	?	56µM*
S=c1[nH]nc(-c2ccc(Cl)cc2Cl)n1-c1ccccc1	?	-28%	-13%	6.3µM*	28%	19%
